The structures appear in SMILES notation. Calls of active or inactive are those of the source.

The values that follow come from PubChem BioAssay.

Experiment [1] is described as follows: compounds binding Alexa647 anti-His antibody – biochemical, small-molecule microarray, 635 nm fluorescence, artefact control for SMM control protein annotation, primary screen (AID 1128).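 Note: score merges feature fluorescence with signal-to-noise for each printed compound spot.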 Conditions: higher = more signal.
Experiment [2] concerns Human papillomavirus type 1a E7 protein (residues 1-88). Nature of the experiment: HPV1a E7 small-molecule binders, primary screen, biochemical, small-molecule microarray, residues 1-88, 635 nm (AID 1129). Conditions: small-molecule microarray binding, fluorescence 635 nm; higher = more signal.
Experiment [3] deals with Focal adhesion kinase 1 (Homo sapiens) (UniProt Q05397). As to the kind of experiment: PTK2 protein binding on printed compound slides – biochemical, small-molecule microarray, 635/667 nm fluorescence, BSA, DTT, primary screen (AID 1130).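 Note: composite of spot emission at 667 nm and signal to noise over triplicate slides.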 The note with it: 635 nm fluorescence, higher = more signal.
The test system of experiment [4] is Fibrinogen (Alexa647-labelled). As to the kind of experiment: Alexa647-fibrinogen binding to printed small molecules – biochemical, small-molecule microarray, 635/667 nm fluorescence, artefact control for SMM control-protein annotation, profiling panel (AID 1131).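 Note: z-score merges 667 nm fluorescence with per-spot signal-to-noise over triplicate slides.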 The note with it: fibrinogen-A647 binding fluorescence, higher = more signal.
In experiment [5] the target is Follistatin (Homo sapiens) (UniProt P19883). Nature of the experiment: FST protein binding to printed compounds – biochemical, small-molecule microarray, 635/667 nm fluorescence, primary screen (AID 1132). Conditions: 635 nm fluorescence, higher = more signal.
The target of experiment [6] is Fibroblast growth factor 2 (Homo sapiens) (UniProt P09038). Nature of the experiment: basic fibroblast growth factor binding to printed compounds – biochemical, small-molecule microarray, 635/667 nm fluorescence, primary screen (AID 1133). The note with it: FGF2, fluorescence 635/667, higher = more signal.
Experiment [7] is described as follows: JC-1 mitochondrial potential readout, lung cancer cells – cell-based, A549, JC-1 fluorescence, basal, 24 h, 100 nL, profiling panel (AID 1138).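 Note: A549 lung adenocarcinoma cells under basal conditions with no added stimulus; test concentration not given here.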 The note with it: higher = more signal.
Experiment [8] concerns Lefty1. Nature of the experiment: Lefty1 protein binding to printed compounds – biochemical, small-molecule microarray, 635/667 nm fluorescence, primary screen (AID 1139). The note with it: fluorescence 635/667, higher = more signal.
Experiment [9] concerns wheat germ agglutinin (Triticum aestivum), Alexa647-labelled. As to the kind of experiment: Alexa647-WGA lectin binding to printed small molecules – biochemical, small-molecule microarray, 635/667 nm fluorescence, artefact control for SMM control-protein annotation, profiling panel (AID 1140).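 Note: score merges 667 nm feature emission with signal to noise over triplicate slides.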 Conditions: WGA-A647 binding, 635 nm fluorescence, higher = more signal.
Experiment [10] has as its target Luciferin 4-monooxygenase (Photinus pyralis) (UniProt P08659). As to the kind of experiment: inhibition of purified Photinus pyralis luciferase – biochemical, luminescence, purified enzyme, 2006 set, primary screen (AID 1141).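 Note: cell-free assay with purified firefly luciferase at 100 ng per well in PBS; test concentration not given here.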 The note with it: purified firefly luciferase, SteadyGlo luminescence, 30 min; higher = more signal, called active from +8 up or from −8 down.

Chain of Follistatin (Homo sapiens) (P19883 whole entry, looked up): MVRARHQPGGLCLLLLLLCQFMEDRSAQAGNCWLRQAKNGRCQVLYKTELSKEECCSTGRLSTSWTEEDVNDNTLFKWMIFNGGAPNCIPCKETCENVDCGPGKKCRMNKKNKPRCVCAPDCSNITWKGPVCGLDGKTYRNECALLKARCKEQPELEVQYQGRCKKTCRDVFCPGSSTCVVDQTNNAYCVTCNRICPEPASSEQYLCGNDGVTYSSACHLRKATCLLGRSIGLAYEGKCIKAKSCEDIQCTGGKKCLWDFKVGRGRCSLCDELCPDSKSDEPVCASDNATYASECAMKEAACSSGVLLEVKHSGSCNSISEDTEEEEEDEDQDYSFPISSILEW
Chain of Focal adhesion kinase 1 (Homo sapiens) (Q05397 whole entry, looked up): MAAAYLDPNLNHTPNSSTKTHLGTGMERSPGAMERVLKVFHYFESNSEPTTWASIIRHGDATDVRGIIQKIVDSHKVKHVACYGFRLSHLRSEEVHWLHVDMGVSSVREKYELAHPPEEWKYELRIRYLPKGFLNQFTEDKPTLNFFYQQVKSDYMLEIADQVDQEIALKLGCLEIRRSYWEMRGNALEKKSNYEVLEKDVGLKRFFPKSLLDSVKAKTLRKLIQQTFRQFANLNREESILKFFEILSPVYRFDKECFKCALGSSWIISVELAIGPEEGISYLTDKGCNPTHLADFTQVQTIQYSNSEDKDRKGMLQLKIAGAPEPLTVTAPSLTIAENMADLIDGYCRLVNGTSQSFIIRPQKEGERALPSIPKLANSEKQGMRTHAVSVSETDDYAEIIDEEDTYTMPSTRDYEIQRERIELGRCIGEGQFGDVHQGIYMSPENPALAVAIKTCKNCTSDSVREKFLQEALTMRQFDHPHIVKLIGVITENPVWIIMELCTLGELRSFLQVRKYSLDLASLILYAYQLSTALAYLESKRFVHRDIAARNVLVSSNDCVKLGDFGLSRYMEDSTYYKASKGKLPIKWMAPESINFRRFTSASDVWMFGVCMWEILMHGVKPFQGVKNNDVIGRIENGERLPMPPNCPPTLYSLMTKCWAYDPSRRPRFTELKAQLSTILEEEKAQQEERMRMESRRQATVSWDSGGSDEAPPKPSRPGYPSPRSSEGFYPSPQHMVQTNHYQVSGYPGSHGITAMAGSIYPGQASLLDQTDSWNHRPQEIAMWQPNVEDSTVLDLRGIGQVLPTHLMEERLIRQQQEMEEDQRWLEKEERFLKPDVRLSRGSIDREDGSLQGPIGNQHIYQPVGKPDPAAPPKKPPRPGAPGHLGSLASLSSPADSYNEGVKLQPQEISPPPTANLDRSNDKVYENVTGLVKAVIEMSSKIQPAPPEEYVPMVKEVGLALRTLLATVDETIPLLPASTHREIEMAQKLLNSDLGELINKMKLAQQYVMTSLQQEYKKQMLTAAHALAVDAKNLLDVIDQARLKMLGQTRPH
Chain of Luciferin 4-monooxygenase (Photinus pyralis) (P08659 whole entry, looked up): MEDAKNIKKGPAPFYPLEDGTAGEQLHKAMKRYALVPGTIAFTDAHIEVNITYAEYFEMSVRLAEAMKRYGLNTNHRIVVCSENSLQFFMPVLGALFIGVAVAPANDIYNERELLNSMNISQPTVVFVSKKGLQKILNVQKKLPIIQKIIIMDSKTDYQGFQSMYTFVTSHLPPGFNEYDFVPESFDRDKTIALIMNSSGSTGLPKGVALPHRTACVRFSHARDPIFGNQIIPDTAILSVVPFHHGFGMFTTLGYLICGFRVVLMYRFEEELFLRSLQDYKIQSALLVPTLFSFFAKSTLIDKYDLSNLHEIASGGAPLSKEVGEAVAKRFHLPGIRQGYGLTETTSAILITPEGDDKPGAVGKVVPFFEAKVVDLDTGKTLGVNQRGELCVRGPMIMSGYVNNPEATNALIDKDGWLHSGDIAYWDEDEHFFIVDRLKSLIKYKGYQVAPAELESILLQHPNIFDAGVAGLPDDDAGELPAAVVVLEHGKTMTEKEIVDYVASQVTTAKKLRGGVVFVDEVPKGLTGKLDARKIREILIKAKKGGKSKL
Chain of Fibroblast growth factor 2 (Homo sapiens) (P09038 whole entry, looked up): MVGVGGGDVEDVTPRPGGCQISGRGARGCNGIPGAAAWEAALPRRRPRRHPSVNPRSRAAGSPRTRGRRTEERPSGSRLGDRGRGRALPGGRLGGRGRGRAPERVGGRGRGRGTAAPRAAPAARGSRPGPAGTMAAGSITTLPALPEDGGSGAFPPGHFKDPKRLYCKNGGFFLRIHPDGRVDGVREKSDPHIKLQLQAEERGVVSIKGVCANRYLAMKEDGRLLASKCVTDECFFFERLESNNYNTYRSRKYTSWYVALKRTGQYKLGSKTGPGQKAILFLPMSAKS

As to `CC(=CC1CCCCC1)[C@@H](NC(=O)c1ccc(C(F)(F)F)cc1)c1ccc(-c2ccccc2)cc1`, the composite z-score was -0.453 in experiment [1]; -0.753 in experiment [2]; -0.708 in experiment [3]; -0.134 in [4]; -0.136 in experiment [5]; -0.58 in experiment [6]. Further, the composite z-score is -0.795 in experiment [8] and 0.165 in experiment [9]. In addition, the z-score is -0.269 in experiment [7] and 1.25 (inactive) in [10].

As for `Cc1ccc(S[C@]2(C(=O)O)CC(=O)N(C3Cc4ccccc4C3)[C@@H]2c2ccc(CO)cc2I)cc1`, the composite z-score in experiment [1] is 0.198; in experiment [2], 0.27; in experiment [3], 0.148; in [4] it was 0.439; in experiment [5], 1.09; in experiment [6], -0.499. For the same molecule, the composite z-score in experiment [8] is -0.936; in [9], 0.513. The values for the z-score in experiment [7] and in experiment [10] were 0.478 and 0.285 (inactive), respectively.

`CC(C)C(O)C1C=CC2C(=O)N(c3ccccc3)C(=O)C2N1Nc1ccc(C#N)cc1` (stereo not given): the composite z-score in experiment [1] was 1.68; in [2] it was 1.14; in experiment [3], 0.0162; in experiment [4] it was 1.01; in experiment [5] it was 0.97; in [6], 0.598. Also, the composite z-score in experiment [8] is -0.265; in experiment [9] it was 1.12. The z-score in experiment [7] is 0.192; in experiment [10] it was -0.555 (inactive).

As to `C=CC[C@@H](OC(=O)Nc1ccc(OC)cc1)c1ccc(O)c2ccccc12`, the composite z-score in [1] came to 0.235; in experiment [2], 1.17; in experiment [3] it was 2; in [4] it was 0.656; in experiment [5], 1.39; in [6], 1.94. The composite z-score in [8] amounted to 1.35; in [9], 0.542. Besides, the figures for the z-score in experiment [7] and in experiment [10] were -1.3 and -6.72 (inactive), respectively.

With `CCCN1C(=O)[C@@]2(CCC(=O)OC(C)(C)C)N=C(c3ccc(OCCCO)cc3)O[C@H]2c2ccccc21`, the composite z-score in [1] was found to be 2.6; in experiment [2] it was 0.999; in [3], 0.677; in experiment [4], 0.274; in experiment [5] it was 1.4; in [6] it was 1.53. The composite z-score in experiment [8] worked out at 0.691; in experiment [9], 0.133. Also, the z-score in experiment [7] is 1.13; in [10], -2.45 (inactive).

In the case of `COc1ccc(C#Cc2ccc3c(c2)[C@]2(C(=O)N3)[C@H](c3ccc(O)cc3)N3[C@H](c4ccccc4)[C@H](c4ccccc4)OC(=O)[C@H]3[C@@H]2C(=O)N2CCCCCCC2)cc1`, the composite z-score was determined as 0.477 in experiment [1]; 1.22 in experiment [2]; 0.75 in [3]; 0.702 in experiment [4]; 1.49 in [5]; 1.02 in [6]. For the same molecule, the values for the composite z-score in [8] and in experiment [9] were 1.61 and 1.35, respectively. Moreover, the z-score is -0.067 in experiment [7] and -1.78 (inactive) in experiment [10].

Turning to `Cc1ccc(S[C@]2(C(=O)NCCN3CCOCC3)CC(=O)N(Cc3cc(C(F)(F)F)cc(C(F)(F)F)c3)[C@@H]2c2ccc(CO)cc2I)cc1`, the composite z-score in experiment [1] is -1.02; in experiment [2], -0.27; in experiment [3], 0.414; in [4], -0.46; in experiment [5], 0.016; in experiment [6], -1.13. For the same molecule, the composite z-score in experiment [8] is -0.304; in experiment [9] it was 0.0101. Moreover, the z-score in [7] was 0.164; in experiment [10], 1.31 (inactive).

Take `CC=CC(O)C1C=CC2C(=O)N(c3ccccc3)C(=O)C2N1Nc1ccc(C(C)C)cc1` (stereo not given): the composite z-score was 0.585 in experiment [1]; 1.2 in experiment [2]; 0.777 in [3]; 0.831 in experiment [4]; 1.12 in [5]; 0.133 in experiment [6]. Further, the composite z-score in [8] turned out to be 0.0518; in experiment [9], 1.32. The z-score is -0.723 in experiment [7] and -0.959 (inactive) in experiment [10].

In the case of `CCCCC(O)C1C=CC2C(=O)N(C3CCCCC3)C(=O)C2N1Nc1ccc(OC)cc1` (stereo not given), the composite z-score is 0.17 in [1]; 1.2 in experiment [2]; 0.601 in experiment [3]; 0.733 in experiment [4]; 1.19 in [5]; -0.0692 in experiment [6]. The composite z-score came out at 0.496 in experiment [8] and 1.14 in experiment [9]. The z-score was 0.191 in [7] and 1.06 (inactive) in [10].

For the molecule `CCOC(=O)[C@H]1C/C=C/C[C@H](C(=O)OCC)C(=O)O[C@H]2[C@@H](OC)O[C@H](CO)[C@@H](OC(=O)Nc3ccc4c(c3)OCO4)[C@@H]2OC1=O`, the composite z-score in experiment [1] was 2.08; in [2], 1.2; in [3], 0.528; in experiment [4] it was 0.485; in experiment [5], -0.114; in experiment [6], 0.254. Also, the composite z-score in experiment [8] is 0.403; in [9], -0.115. Moreover, the values for the z-score in experiment [7] and in experiment [10] were -1.25 and -1.93 (inactive), respectively.

Take `COCCCNC(=O)[C@@]1(CCC(=O)OC(C)(C)C)N=C(c2ccc(OCCCO)cc2)O[C@H]1c1ccccc1CN=[N+]=[N-]`: the composite z-score in [1] is 3.15; in [2] it was 1.04; in [3], 1.02; in [4], 1.01; in experiment [5], 1.39; in [6], 1.28. For the same molecule, the composite z-score was -0.34 in experiment [8] and 1.2 in experiment [9]. Further, the z-score in [7] is -0.49; in [10] it was -1.05 (inactive).

With `CC(=O)C1=CCC(c2ccccc2)N(S(=O)(=O)c2ccc(C)cc2)C1` (stereo not given), the composite z-score is 1.8 in [1]; 1.19 in experiment [2]; 0.362 in experiment [3]; 0.757 in experiment [4]; 0.798 in experiment [5]; -0.194 in experiment [6]. The figures for the composite z-score in experiment [8] and in experiment [9] were 0.176 and 1.21, respectively. Also, the z-score in experiment [7] is -1.16; in experiment [10], 1.6 (inactive).
